{"source": "ChEMBL document CHEMBL4513216", "about": "“Probing the Open Global Health Chemical Diversity Library for Multistage-Active Starting Points for Next-Generation Antimalarials” (ACS Infect Dis, 2020)", "note": "About 8,600 (12%) of roughly 69,000 compounds showed an effect of 50% or more. The full list was thinned out, with strong results kept by preference.", "data": [{"test_system": "Plasmodium berghei", "experiment": "Screen against P. berghei liver stage (PbLuc), transformed with Luciferase, at 10uM", "format": "functional, HepG2", "conditions": "tested at 10 uM", "units": {"INHIBITION": "%"}, "values": [{"smiles": "O=C(c1ncccn1)N1C[C@H]2CCC[C@@]2(COCc2cccnc2)C1", "INHIBITION": 45.5}, {"smiles": "CCc1noc(C2CCCCN2C(=O)c2ccc3c(c2)OCO3)n1", "note": "(stereo not drawn)", "INHIBITION": 7.66}, {"smiles": "Cc1cc(C(=O)NCc2ccnc(OCC(F)(F)F)c2)on1", "INHIBITION": -20.893}, {"smiles": "O=C(CCc1ccccc1)N1CCCCC1C1OCCO1", "note": "(stereo not drawn)", "INHIBITION": 72.1}, {"smiles": "CC1CCCCN1c1nc2c(c(=O)[nH]1)CCN(Cc1ccccc1O)C2", "note": "(stereo not drawn)", "INHIBITION": 23.4}, {"smiles": "O=S(=O)(NCc1ccccc1Cn1cncn1)N1CCCCCC1", "INHIBITION": 34.7}, {"smiles": "O=C(Cc1ccccn1)N1CC[C@]2(C[C@@H](Oc3ncccc3F)CO2)C1", "INHIBITION": 35.8}, {"smiles": "CC(C)Oc1ncccc1CNC(=O)N1CCCC1c1ccsc1", "note": "(stereo not drawn)", "INHIBITION": 31.2}, {"smiles": "Cc1nc2c(c(N3CCCC(OCc4ccccn4)C3)n1)CCNCC2", "note": "(stereo not drawn)", "INHIBITION": 73}, {"smiles": "CCn1cc(Cn2cc(Cl)c(N)n2)c(C)n1", "INHIBITION": -18.8}, {"smiles": "CN(C)c1cncc(C2CCN(CC(N)=O)CC2)n1", "INHIBITION": 31.6}, {"smiles": "CS(=O)(=O)NCC1CCCN(C(=O)c2ccc(F)c(F)c2)C1", "note": "(stereo not drawn)", "INHIBITION": 53}, {"smiles": "O=C(CSc1nc2c(cnn2CCO)c(=O)[nH]1)NC1CCCCC1", "INHIBITION": 39.2}, {"smiles": "Cc1noc(C)c1CN(C)Cn1c(=O)oc2ccccc21", "INHIBITION": 50.4}, {"smiles": "COCc1nc(C(=O)NS(=O)(=O)c2ccc(C)c(C)c2)cs1", "INHIBITION": -1.7}, {"smiles": "CS(=O)(=O)Nc1cccc(C(=O)Nc2ccc3c(c2)C(=O)NC3)c1", "INHIBITION": -13.2}, {"smiles": "COc1ccccc1C(=O)N1CC(=O)N(Cc2ccco2)CC(O)C1", "note": "(stereo not drawn)", "INHIBITION": 26.8}, {"smiles": "COCCC(=O)NCCn1nc(C2CCNC2)c2cccnc21", "note": "(stereo not drawn)", "INHIBITION": 5.11}, {"smiles": "CC(C(=O)NCc1ccc(N2CCCC2)nc1)S(C)(=O)=O", "note": "(stereo not drawn)", "INHIBITION": 45.7}, {"smiles": "CCc1nc(Cn2c(=O)n(C)c3ccccc32)no1", "INHIBITION": 45.2}, {"smiles": "CCN(C)c1ccc(CNC(=O)CCn2cc(C)cn2)cc1F", "INHIBITION": 12.8}, {"smiles": "CCOC(=O)N1[C@@H](c2ccco2)[C@@H](CO)C[C@]12CCCCNC2=O", "INHIBITION": 1.04}, {"smiles": "COCCNC(=O)[C@@H]1CN(c2ncccn2)C[C@H]2OCC[C@H]21", "INHIBITION": 43.9}, {"smiles": "CC(C)CCN1C2(CCN(C(=O)N(C)C)C2)c2ccccc2S1(=O)=O", "note": "(stereo not drawn)", "INHIBITION": 6.55}, {"smiles": "CC(C)S(=O)(=O)N1CCC(Cc2cccc(C(=O)O)c2)C1", "note": "(stereo not drawn)", "INHIBITION": 1.37}, {"smiles": "O=S(=O)(NCC1COc2ccccc2C1)N1CCCCCC1", "note": "(stereo not drawn)", "INHIBITION": -9.3}, {"smiles": "Cc1ccc(CCC(=O)N2CCn3c(nnc3C(C)C)C2)cc1Cl", "INHIBITION": 8.41}, {"smiles": "CCn1ncc(S(=O)(=O)N[C@@H]2CC[C@@H](n3ccnc3C)[C@@H]2O)c1C", "INHIBITION": 4.9}, {"smiles": "CNc1ncc(CN(C)Cc2cc(O)c3cc(C)cc(C)c3n2)cn1", "INHIBITION": 35.5}, {"smiles": "COCCN(CCOC)C(=O)c1ccoc1C", "INHIBITION": -0.551}, {"smiles": "Cc1noc(C)c1CN1CCO[C@H]2[C@H](Oc3ncccc3F)CC[C@@H]21", "INHIBITION": 34.4}, {"smiles": "Cn1ncc2c(NCC3CCS(=O)(=O)C3)nc(C3CCCC3)nc21", "note": "(stereo not drawn)", "INHIBITION": 15.1}, {"smiles": "COc1cc(N2CCC3(CCCN3Cc3cnn(C)c3)CC2)ncn1", "INHIBITION": 13.7}, {"smiles": "COc1cccc(CNC(=O)CCC2=Nc3ccccc3S(=O)(=O)N2)c1", "INHIBITION": 57}, {"smiles": "O=C(NC1CC1)[C@H]1CC[C@@H]2[C@@H](CCN2c2ncc(F)cn2)O1", "INHIBITION": 50.1}, {"smiles": "CNC(=O)c1cc2c(nc1NCC(C)C)CCN(c1ccncn1)CC2", "INHIBITION": -38.7}, {"smiles": "CCNC(=O)C1(Cc2cc(-c3ccccc3)no2)CCCN(C)C1", "note": "(stereo not drawn)", "INHIBITION": 10.9}, {"smiles": "CN1CCC2(CC1)CC(NC(=O)c1csnn1)c1ccccc1O2", "note": "(stereo not drawn)", "INHIBITION": 59.3}, {"smiles": "CN(Cc1ccco1)[C@@H]1CN(Cc2ccc(F)cc2)C[C@@H]2CCCO[C@@H]21", "INHIBITION": 31.8}, {"smiles": "O=C(Cc1ccsc1)N1CCC(O)(CN2CCc3ccccc3C2)C1", "note": "(stereo not drawn)", "INHIBITION": 30.8}, {"smiles": "CCC1CNCc2cc3c(C)ccc(C)c3nc2O1", "note": "(stereo not drawn)", "INHIBITION": 21.7}, {"smiles": "COc1ccc(N2CCC(NS(=O)(=O)N(C)C(C)C)CC2)cc1", "INHIBITION": 34.1}, {"smiles": "CC(C)n1nc(CNc2ncccn2)c2c1CN(C)CC2", "INHIBITION": -3.77}, {"smiles": "Cc1cncc(C(=O)N2CCc3ncc(Cn4cccn4)n3CC2)c1", "INHIBITION": 10.5}, {"smiles": "O=C(Nc1cccnc1N1CCCC1)C1CCS(=O)(=O)C1", "note": "(stereo not drawn)", "INHIBITION": -7.35}, {"smiles": "COCCNC(=O)[C@H]1CN(Cc2nccs2)C[C@H]2OCC[C@@H]12", "INHIBITION": -3.19}, {"smiles": "Cc1ccc(C)c(NC(=O)c2coc(C)n2)c1", "INHIBITION": 62.3}, {"smiles": "CCc1ccc(CC)c(NCc2cnc(N3CCOCC3)nc2)c1", "INHIBITION": -36.4}, {"smiles": "CC(C)[C@@H]1CN(Cc2ccccn2)C[C@H]1NS(=O)(=O)N(C)C", "INHIBITION": 9.72}, {"smiles": "NC(=O)C1CCN(C(=O)NCc2ccccc2-n2cccn2)CC1", "INHIBITION": 44.1}, {"smiles": "COc1ncc(C2(O)CCN(Cc3ccccc3O)CC2)c(OC)n1", "INHIBITION": 65.5}, {"smiles": "OC1(CN2CCOC(CNc3cccnn3)C2)CCCCC1", "note": "(stereo not drawn)", "INHIBITION": 25.4}, {"smiles": "Cn1cnnc1CC1CCN(Cc2nn(C)c3cccc(Cl)c23)CC1", "INHIBITION": 75.4}, {"smiles": "CN1CCC(NC(=O)C2CN(c3cncnc3)CCO2)CC1", "note": "(stereo not drawn)", "INHIBITION": 14.7}, {"smiles": "Cc1ccc2cc(CNCCN3CCCC3)c(=O)[nH]c2c1", "INHIBITION": 39.7}, {"smiles": "Cc1noc(NC(=O)c2ccc(C)c(F)c2)n1", "INHIBITION": 59}, {"smiles": "CN(C)C(=O)c1ccc(NCCNc2ccc3ccccc3n2)nc1", "INHIBITION": 8.13}, {"smiles": "O[C@@H]1CC(CNCc2ccccn2)(COc2cccnc2)C[C@@H]1O", "note": "(stereo partly drawn)", "INHIBITION": -36}, {"smiles": "Cc1cnn(CC2CN(Cc3cccnc3)CCO2)c1", "note": "(stereo not drawn)", "INHIBITION": -7.81}, {"smiles": "COc1cccc(-c2nc(C)c(C(=O)N[C@@H](CC(C)C)C(=O)O)s2)c1", "INHIBITION": -95.4}, {"smiles": "N#CCc1ccc(NC(=O)N[C@H](CO)Cc2ccc(O)cc2)cc1", "INHIBITION": 11.6}, {"smiles": "Cc1ccc2c(c1)C(=O)NCC1(CCN(C(=O)c3cnccn3)CC1)O2", "INHIBITION": -32.2}, {"smiles": "CNc1cc(C2CCCN2C(=O)c2ccc(=O)[nH]n2)ccn1", "note": "(stereo not drawn)", "INHIBITION": -7.66}, {"smiles": "CC[C@@]1(O)CCN(CCCOc2ccc(C(N)=O)cc2)C[C@H]1O", "INHIBITION": 50.5}, {"smiles": "CC(C)C1CN(c2cccc(C#N)n2)CCCN1Cc1ccc(F)cc1", "note": "(stereo not drawn)", "INHIBITION": 68.5}, {"smiles": "O=C(c1ncccn1)N1CCC[C@]2(C[C@H](OCC3CC3)CO2)C1", "INHIBITION": 40.4}, {"smiles": "CC(C)CN1CCS(=O)(=O)[C@@H]2CCN(S(=O)(=O)N(C)C)CC[C@@H]21", "INHIBITION": 20.1}, {"smiles": "NCC1CCC2(CCN(C(=O)c3ccccn3)CC2)CO1", "note": "(stereo not drawn)", "INHIBITION": 38.5}]}]}
